# Experiment: HeLa cell cycle G2/M accumulation – FACS, mechanism study for Wee1 degradation inhibitor project, late-stage follow-up (AID 2088)
# Settings: HeLa Wee1-luciferase degradation, luminescence, G2/M arrest assay, compound-treated cells, stronger effect = higher value, concentration not given here
structure (smiles),measurement,value
Cc1ccnc(NC(=O)CCCOc2cc(=O)n(C)c3ccccc23)c1,G2/M cells,30.5%

# Source: PubChem BioAssay AID2088 (The Scripps Research Institute Molecular Screening Center, 2009)
